# Compound activity (PubChem)
# Shown are actives, neighbours in structure and some others; about 5.4% of the full set was active somewhere.
# RORg inh = blocks mouse ROR gamma transcriptional activity | P51450 | Drosophila S2 Gal4-RORgamma UAS-luciferase reporter, 20 h | Potency, µM (doses to about 53.6 µM), for inactives: at the highest dose activity change, negative = inhibition, hits mostly inhibitors | actives 5.4% (n = 310,000); further: potency means the concentration at half of the fitted maximal effect; on the % scale 0 is the no-effect control and ±100 the full control effect; nearly all actives have a fitted effect of over 60% in size
# Target sequence (P51450 whole entry, looked up, the tested form may be a part): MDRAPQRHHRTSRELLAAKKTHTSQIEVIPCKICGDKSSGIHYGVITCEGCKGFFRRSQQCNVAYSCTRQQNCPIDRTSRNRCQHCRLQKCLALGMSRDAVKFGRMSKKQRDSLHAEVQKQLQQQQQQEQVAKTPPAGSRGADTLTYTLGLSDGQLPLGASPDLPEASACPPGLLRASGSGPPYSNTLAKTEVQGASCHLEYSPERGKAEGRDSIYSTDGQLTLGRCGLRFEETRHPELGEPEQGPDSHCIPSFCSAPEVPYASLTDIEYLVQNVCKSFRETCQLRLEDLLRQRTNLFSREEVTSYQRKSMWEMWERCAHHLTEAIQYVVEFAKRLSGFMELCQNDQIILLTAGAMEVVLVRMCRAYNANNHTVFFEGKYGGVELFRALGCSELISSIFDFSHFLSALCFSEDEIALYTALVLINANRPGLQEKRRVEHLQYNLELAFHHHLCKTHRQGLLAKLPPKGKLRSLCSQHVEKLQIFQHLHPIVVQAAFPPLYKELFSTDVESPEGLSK
#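 Using a luciferase readout, inhibitors were identified by reduced reporter activity in Drosophila cells coexpressing a copper-inducible Gal4–ROR gamma fusion and UAS-driven Photinus luciferase, incubated 20 hr after 700 uM copper sulfate.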
# Gal4-VP16 FLuc = Gal4-VP16 reporter inhibition counter-screen; Drosophila S2 Gal4-VP16 UAS-luciferase, luminescence, 20 h; Potency, µM (doses to about 53.6 µM), without a hit: top-dose activity, negative = inhibition, actives largely listed as inhibitors; actives 3.5% (n = 310,000); AID 2546;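 further: Gal4-VP16 expression switched on by copper sulfate through the metallothionein promoter; potency means the concentration at half of the fitted maximal effect; on the % scale 0 is the no-effect control and ±100 the full control effect; nearly all actives have a fitted effect of over 50% in size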
# p53 reactivator = re-activators of mutant p53. AID 504706. Potency, µM (highest dose often 92.2 µM), for inactives: at the highest dose activity change, positive = activation, usual class: activators. actives 0.063% (n = 320,000). H1299 p53-A138V BP100-luciferase reporter, luminescence, 24 h; further: potency means the concentration at half of the fitted maximal effect; % of control where 0% means no effect; nearly all actives have a fitted effect of over 45% in size
#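 p53-null H1299 cells stably carrying temperature-sensitive p53-A138V and a BP100-luciferase reporter were pinned with compounds (4-point, 1:5 series) and held 24 hrs at 37 deg C. Luminescence was read 10 min after detection reagent.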
# Six1-Eya2 blk = Six1/Eya2 interaction inhibition. Q15475+O00167. AlphaScreen GST-Six1/His-Eya2 binding, biochemical; stronger effect = lower value. activity change, % (concentration not given with the values). actives 0.56% (n = 360,000). AID 651725; in the data active means activity change below about -65%; inconclusive means mostly about -30% to -63%; further: on the % scale 0 is the no-effect control and ±100 the full control effect
#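 Six1/Eya2 binding was read as AlphaScreen signal after compounds were pinned into GST-Six1 plus His-tagged Eya2 (5X stock 250/500 nM) in pH 8.0 Tris/NaCl/TCEP buffer, beads added, then incubated 1 h, 37 C, dark.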
# CtBP-E1A blk = inhibitors of CtBP/E1A interaction | AID 651724 | AlphaScreen GST-E1A/His-CtBP binding, 1536-well; stronger effect = lower value | activity change, % (no concentration beside the values) | actives 0.49% (n = 340,000); in the data active means activity change below about -65%; inconclusive means mostly about -30% to -63%; further: on the % scale 0 is the no-effect control and ±100 the full control effect
#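 In 5 uL wells, 23 nL compound meets equimolar GST-E1A and His-CtBP (5X stock 125 nM each) for 2 h, 37 °C. Beads (5X, 50 ug/mL) then 1 h, 37 °C, dark.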
# * = called active by the depositor; ? = inconclusive; · = no result given; [ ] = dose if it differs, or a comment. Unless noted, the call rests on the fitted dose curve; in most records, active means well fitted curve in the direction sought with a large enough effect; inconclusive means small, poorly fitted or top-dose-only effect, or another doubt; inactive means no such curve, though single readings can be large; an effect the other way counts as inactive or inconclusive.
SMILES,RORg inh,Gal4-VP16 FLuc,p53 reactivator,Six1-Eya2 blk,CtBP-E1A blk
N#CCCn1cc(/C=N/O)c(-c2ccccc2)n1,-15.4%,-8.6%,-4.2%,-3.0,-8.7
CC1(C)Nc2ccc(O)cc2-c2c1ssc2=S,8.91µM*,?,9.5%,?,-14.8
O=C1c2ccccc2C(=O)c2c1cccc2N1CCOCC1,-33.2%,2.6%,?,-77.9*,-72.4*
CCC(C)(C)c1ccc(OCCCC[n+]2ccccc2)c(C(C)(C)CC)c1,?,17.8µM*,-9.3%,7.5,-2.4
Cc1ccc(C(=O)c2c(C)oc3c2C(=O)C(=O)c2ccccc2-3)cc1,5.01µM*,3.55µM*,-10.6%,-13.0,?
Cc1ccc2nc(-c3cc(N)cc(N)c3)oc2c1,2.82µM*,?,-5.9%,-12.6,-12.1
COc1nccnc1NS(=O)(=O)c1ccc(NCc2cc(Br)ccc2O)cc1,43.7%,-6.2%,18.2%,-77.2*,-73.3*
CC1(C)Cc2[nH]c(=S)c(C#N)cc2CO1,20µM*,?,6.9%,-1.5,-3.3
O=C(Nc1ccccn1)c1ccc([N+](=O)[O-])o1,?,?,?,-4.4,·
O=C(Nc1nccs1)c1cc(-c2ccccc2)nn1-c1ccccc1,?,?,-9.6%,1.7,-0.6
CC[C@@H](C)[C@H](CN[C@H](CNC)C(C)C)NC[C@@H](C)c1ccc(CC(C)C)cc1,10µM*,?,·,-0.5,-7.0
COc1cc(/C=N/NC(=O)CSc2ccccn2)ccc1O,-9.5%,1.0%,-0.8%,-8.0,3.9
CC1(C(=O)Nc2ccc3c(c2)OCCO3)CN(S(C)(=O)=O)CC(=O)N1CCCn1ccnc1 (stereo unspecified),·,·,·,7.3,-13.5
Cc1ccc2oc(=O)c3c4cc(O)c(O)c(C)c4oc3c2c1,?,-16.3%,·,·,·
O=C(N/N=C/c1ccc(O)cc1)c1ccc(NC(=O)c2ccccc2Br)cc1,-32.6%,-23.6%,-0.2%,?,?
Cc1ccc(N2CCN(C(=O)C(=O)c3cccc(Br)c3)CC2)cc1,·,·,·,-23.8,-5.4
c1ccc(CN2CCN(c3nc(-c4ccccn4)nc4ccccc34)CC2)cc1,1.41µM*,2.82µM*,0.0%,6.8,-0.7
Cc1c(Cl)cccc1NC(=S)NCc1ccco1,5.01µM*,?,1.3%,-6.2,·
Cc1cc2ccccc2cc1C(=O)c1ccccc1,·,·,·,0.2,27.4
C=CCc1cccc(/C=N/NC(=O)C(C)Nc2cccc(C)c2)c1O (stereo unspecified),0.0398µM*,2.51µM*,0.4%,-23.0,-15.9
O=C(NC(=S)NCCc1ccccc1)c1cccc(Cl)c1,12.6µM*,17.8µM*,?,8.3,-11.9
CCC(=O)Nc1cc2nn(-c3ccc(OC)cc3)nc2cc1C,?,?,?,0.3,11.4
COc1ccc(/C=C/C(=O)OCC(=O)NCC2CCCO2)cc1 (stereo unspecified),20.0%,1.7%,15.0%,4.4,-23.4
O=C(O)/C=C/c1ccc([N+](=O)[O-])o1,11.2µM*,-4.8%,7.1%,-16.0,-19.8
O=C1C(N2CCOCC2)=C(n2nnc3ccccc32)C(=O)c2ccccc21,5.01µM*,5.62µM*,-12.4%,-16.9,-16.2
SMILES,RORg inh,Gal4-VP16 FLuc,p53 reactivator,Six1-Eya2 blk,CtBP-E1A blk
CC(C)(C)CC(=O)NC(=S)Nc1ccccc1[N+](=O)[O-],6.31µM*,?,10.3%,-12.7,·
COc1ccccc1CNc1ncncc1-c1cccc(C#N)c1,3.4%,3.6%,·,·,·
C=C(C(C)=O)C(O)c1ccccc1 (stereo unspecified),-37.5%,-15.4%,·,·,·
CCC(C)(C)C1CCC(=NNC(=S)Nc2cccnc2)CC1 (stereo unspecified),?,15.8%,3.0%,-14.9,-5.0
COc1ccccc1/C=C/C=N/NC(=O)c1ccccn1,?,?,29.4%,-9.7,-3.1
CCOC(=O)CCNCc1ccc(F)cc1,-22.2%,1.0%,0.1%,-10.4,-11.1
COc1cc(C(=O)O/N=C2/C=CC(=O)C(C)=C2C)cc(OC)c1OC,3.55µM*,4.47µM*,1.7%,0.6,4.5
Cc1cccc(-n2c(SCC(=O)Nc3ccc4c(c3)OCO4)nnc2-c2ccoc2C)c1,2µM*,?,-4.2%,0.8,-4.6
